According to publication PMC4552634, “A New Set of Chemical Starting Points with Plasmodium falciparum Transmission-Blocking Potential for Antimalarial Drug Discovery” (PLoS ONE, 2015):
Read-outs that look alike come from different tables or passages of the source. In all, about 13,000 compounds went through this assay and about 3,200 (25%) showed an effect of 50% or more. The list shows a part of the results.

Test system: P. falciparum stage V gametocytes
Design: BacTiter-Glo ATP luminescence viability of purified stage V gametocytes in 384-well plates, per cent inhibition versus DMSO
Settings: 48 h, 5 µM, inhibitor

SMILES | % Inhibition [%] | % Inhibition (% Inhibition) [%]
OC(CNc1ccnc(Nc2cccc(Cl)c2)n1)c1cccc(F)c1 (stereo not drawn) [TCMDC-136573] | -70.46 | 
Cc1ncc([N+](=O)[O-])n1CCOC(=O)NC(Nc1ccc(Br)cc1)C(Cl)(Cl)Cl (stereo not drawn) [TCMDC-124219] | 76.02 | 
Cc1c2ccncc2c(C)c2c1[nH]c1cc(Cc3ccccc3)c(O)cc12 [TCMDC-132053] | 89.31 | 
CCOC(=O)c1ccc(NC(=O)Nc2ccc(-c3ccc(-c4nc5ccc(C(F)(F)F)cc5[nH]4)cc3)cc2)cc1 [TCMDC-133260] | 23.97 | 
COc1cc(NC(=O)c2ccc(-c3ccccc3)cc2)ccc1OCCCN1CCC(c2ccccc2)CC1 [TCMDC-141370] | -49.11 | 
CC(=O)c1ccccc1C(=O)N1CCOc2ccc(C(O)C(c3ccccc3)c3ccccc3)cc2C1 (stereo not drawn) [TCMDC-124667] | -12.26 | 
COc1ccc(C(=O)C2CC2CN(C)CC(O)c2cc(C)c(OC)cc2C)cc1 (stereo not drawn) [TCMDC-136800] | 56.77 | 
CNCCNCc1ccc(-c2ccc(-c3nc4ccc(F)cc4[nH]3)s2)cc1 [TCMDC-132829] | 87.07 | 
COc1ccc(Cn2c(Nc3cccc(C(F)(F)F)c3)nc3cc(C(=O)NCCN4CCCC4)cnc32)cc1Cl [TCMDC-138555] | 60.89 | 
CCCc1cc(OC)c(CC2c3cc(O)c(Cl)cc3C(c3ccccc3)CN2C)cc1OC (stereo not drawn) [TCMDC-137432] | 12.27 | 
CCNc1cc(C(=O)N[C@@H](Cc2ccccc2)[C@H](O)CNC2(CC(C)C)CC2)cc(N2CCCCS2(=O)=O)c1 [TCMDC-135258] | -2.163 | 
CCNc1cc(C(=O)N[C@@H](Cc2ccccc2)[C@H](O)CNCCc2cccc(C(F)(F)F)c2)cc(N2CCCC2=O)c1 [TCMDC-134552] | -6.04 | 
COCCN1CCN(Cc2cccc(-c3ccc(-c4nc5ccccc5[nH]4)cc3)c2)CC1 [TCMDC-133023] | -14.55 | 
N#Cc1ccc(N(CCOC(=O)c2ccccc2)Cc2ccccc2C(F)(F)F)cc1C(F)(F)F [TCMDC-135738] | -18.34 | 
CC(C)C(=O)NC(Nc1ccc([N+](=O)[O-])cc1)C(Cl)(Cl)Cl (stereo not drawn) [TCMDC-125799] | 71.39 | 
COc1ccc2nc(C)cc(Nc3ccc(Oc4ccc5ccccc5c4Cl)c(Cl)c3)c2c1 [TCMDC-124244] | 45.95 | 
CCCCCCCc1c(C)[nH]c2cccc(OC)c2c1=O [TCMDC-138014] | 32.1 | 
CCCNC(=O)Nc1cc2cc(-c3ccc(CN4CCCC4)cc3)ccc2n2c(C)nnc12 [TCMDC-136718] | 108.6 | 
Cc1cnc(NCCc2ccc(F)cc2)nc1N[C@@H](CC(C)C)C(=O)Nc1ccccc1 [TCMDC-134851] | -15.21 | 
NC1CCN(Cc2cccc(-c3ccc(-c4nc5ccc(C(F)(F)F)cc5[nH]4)cc3)c2)C1 (stereo not drawn) [TCMDC-133837] | 42.56 | 
Cn1c(-c2ccccc2)cc2c3c(N)nc(N)nc3ccc21 [TCMDC-137985] | 110.7 | 
CN1CCN(Cc2cccc(-c3cc4nccc(Nc5ccc(Oc6ccccc6)cc5)c4cc3Cl)c2)CC1 [TCMDC-138460] | 0.7486 | 

SMILES | % Inhibition [%] | % Inhibition (% Inhibition) [%]
Cc1c(CNCCCNc2nc3ccccc3[nH]2)sc(C(F)F)c1Br [TCMDC-141323] | 13.37 | 
O=C1Nc2cccc3c2C1(CCCCCN1CCC(c2c[nH]c4ccncc24)CC1)CCC3 (stereo not drawn) [TCMDC-140504] | 73.67 | 
CCCNC(=O)C1Cc2c([nH]c3ccc(Br)cc23)C2(CCN(CCc3ccccc3)CC2)N1 (stereo not drawn) [TCMDC-141184] | 7.991 | 
CN1CCN(c2cc(-c3ccncc3)nc(-c3cccnc3)n2)CC1 [TCMDC-125596] | 38.53 | 
COc1ccc(F)cc1-c1ccc(C(=O)N2CCCN(c3ccc(C(F)(F)F)cn3)CC2)cc1 [TCMDC-133384] | -50.34 | 
Cc1cc(-c2nc3ccc(C(=N)N)cc3[nH]2)c(C)cc1-c1nc2ccc(C(=N)N)cc2[nH]1 [TCMDC-137798] | 92.7 | 
CC(C)=CCc1c(-c2ccc(O)cc2O)oc2c3c(cc(O)c2c1=O)OC(C)(C)C=C3 [TCMDC-124149] | 26.1 | 
COCCNC(=O)c1ccc(OC2CCN(CC(C)=Cc3ccccc3)CC2)c(Cl)c1 [TCMDC-124691] | 9.67 | 
Cc1oc(-c2ccc(Cl)cc2)cc1C(=O)NCCC1CCN(CCCCCNC(=O)/C=C/c2ccc(Cl)c(Cl)c2)CC1 [TCMDC-140009] | 105.7 | 
O=C(Nc1cccc(CN2CCN(Cc3ccc(O)cc3)CC2)c1)c1cc2ccccc2s1 [TCMDC-134624] | 6.138 | 
CN1CCCN(c2ccnc3cc4c(cc23)N(C(=O)c2ccc(Cl)cc2)CC4)CC1 [TCMDC-140240] | 94.93 | 
COc1ccc2c(c1)ncn2-c1cc(OCc2ccncc2Br)c(C(N)=O)s1 [TCMDC-138876] | 39.96 | 
c1ccc(-c2[nH]ncc2Nc2ccnc3ccccc23)nc1 [TCMDC-138641] | -8.718 | 
CN1CCN(c2ccnc3ccc(NC(=O)Nc4cccc5ccccc45)cc23)CC1 [TCMDC-139346] | 6.615 | 
O=C(Nc1cccc(C(F)(F)F)c1)Nc1nc2ccc([N+](=O)[O-])cc2s1 [TCMDC-123631] | 27.05 | 
CN1CCC(NCc2ccc(-c3ccc(S(=O)(=O)NC4CCC4)s3)cc2)CC1 [TCMDC-132232] | 57.53 | 
COCCSc1nc2scc(C)c2c(=O)n1Cc1cccc(OC)c1 [TCMDC-134420] | 25.73 | 
CC(C)CC(C)NC(=O)C1Cc2c([nH]c3cc(Cl)ccc23)C2(CCN(CCc3ccccc3)CC2)N1 (stereo not drawn) [TCMDC-141298] | 48.04 | 
CCOc1ccc2nc(C)cc(NN=Cc3ccncc3)c2c1 [TCMDC-142046] | -27.59 | 
COc1ccc(CCN(C)CCCOc2ccc(NC(=O)COc3cccc4sc5ccccc5c(=O)c34)cc2)cc1OC [TCMDC-132117] | 17.11 | 
CCOc1ccc2nccc([C@@H](O)[C@@H]3C[C@@H]4CCN3C[C@@H]4CC)c2c1 [TCMDC-125547] |  | -52.19
CC(CN1CCN(C)CC1)C(=O)Nc1cccc(-c2cccc(-c3nc4ccccc4[nH]3)c2)c1 (stereo not drawn) [TCMDC-137141] | 72.32 | 

SMILES | % Inhibition [%] | % Inhibition (% Inhibition) [%]
CCCCC(=O)N(CCOC)Cc1ccc(-c2ccc(CNCCC)cn2)cc1 [TCMDC-141536] | 72.35 | 
O=C(CN1CCC(NCc2cnc(-c3ccc(Cl)cc3)[nH]2)CC1)N1CCc2ccccc21 [TCMDC-138589] | 28.41 | 
COc1cc(Cc2cnc(N)nc2N)cc(OCCCC(=O)O)c1OC [TCMDC-137359] | 3.526 | 
CCCc1cc(Cc2cnc(N)nc2N)cc(CCC)c1OCCCCC(=O)O [TCMDC-137293] | -0.4294 | 
COc1ccc2c(Nc3ccc(N4CCN(C)CC4)cc3)cc(C)nc2c1 [TCMDC-123914] | 63.09 | 
Cc1cc(N2CCNCC2)c2cc(NC(=O)Nc3ccc(Cl)c(Cl)c3)ccc2n1 [TCMDC-139533] | 55.92 | 
CN(c1ccc(NC(=O)Nc2cc(C(C)(C)C)on2)cc1)c1ccnc(NCCOC(=O)Nc2cc(C(C)(C)C)on2)n1 [TCMDC-141707] | 55.26 | 
CCOc1ccc2nc(C)cc(NN=Cc3ccccc3Cl)c2c1 [TCMDC-142090] | 95.12 | 
CC(CN1CCN(C)CC1)C(=O)Nc1cccc(-c2ccc(-c3nc4ccccc4[nH]3)s2)c1 (stereo not drawn) [TCMDC-137142] | -55.57 | 
O=S(=O)(NCCN1CCCC1)c1cccc(-c2ccc(CNCc3ccc(F)cc3)cc2)c1 [TCMDC-132289] | 105.2 | 
COc1ccc(-c2nnc(Sc3ccc(C#N)c([N+](=O)[O-])c3)n2CCC(C)C)cc1 [TCMDC-135601] | 7.84 | 
c1ccc(CN2CCN(c3cc(-c4cncc(-c5ccccc5)c4)nc(-c4ccccc4)n3)CC2)cc1 [TCMDC-125589] | -13.47 | 
CN(C)CCNCc1nc(-c2ccc3c(Nc4ccc(Oc5ccccc5)cc4)ccnc3c2)cs1 [TCMDC-138410] | 95.14 | 
CC(C)Oc1cc2c(cc1NS(=O)(=O)c1ccc(-c3ccc(Cl)s3)cc1F)CCN(C)CC2 [TCMDC-141582] | 18.13 | 
CCCc1c(C(=O)NC2CCC(CN3CCC(c4c[nH]c5ccccc45)CC3)CC2)cnn1-c1c(Cl)cc(Cl)cc1Cl (stereo not drawn) [TCMDC-140423] | 74.19 | 
O=C(Nc1ccc(-c2nc3ccccc3[nH]2)cc1)c1cccc(S(=O)(=O)N2CCOCC2)c1 [TCMDC-125263] | -3.664 | 
O=C(Nc1ccc([N+](=O)[O-])cc1)Nc1nc2ccc(Cl)cc2s1 [TCMDC-123703] | 38.6 | 
COc1ccc2nccc([C@@H](O)CN3CCC(NCc4ccc5c(c4)OCCO5)CC3)c2c1 [TCMDC-141123] | 9.641 | 
Cc1cc(N2CCCC2=O)ccc1-c1ccc(C(=O)N2CCC(Oc3cccc(Cl)c3)CC2)cc1 [TCMDC-136525] | -32.31 | 
CC(=O)N1CCN(c2ccc(NC(=O)c3oc(-c4ccccc4)nc3C(F)(F)F)cn2)CC1 [TCMDC-135142] | -12.47 | 
COc1cc(NC2CCCC(NCc3cn(S(=O)(=O)c4ccccc4)c4ccccc34)C2)nc2ccccc12 (stereo not drawn) [TCMDC-140505] | 77.87 | 
CC(C)(C)c1ccc(CNCC(C)(C)c2nc(-c3ccc(Cl)c(O)c3)c(-c3ccnc(N)n3)[nH]2)cc1 [TCMDC-141165] | 3.988 | 
